Screens from PubChem.
Only a selection was taken, and hits are over-represented in it overall.
DAT uptake mod: changed human dopamine transporter uptake under cocaine IC80; B-score at 10 µM; Q01959; AID 449768; actives 1.3% (n = 110,000); LLC-PK1 hDAT cells, [14C]-dopamine uptake with cocaine IC80; actives deviate in either direction;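 active = Z score or B-score, a plate-position-corrected score, falls beyond the plate's 99.7% confidence bounds, in either direction; inactive = both scores lie inside the 99.7% bounds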;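 also: scored against the spread of the other compound wells on the same plate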
HePTP inhibitor: blocks human HePTP tyrosine phosphatase; recombinant HePTP phosphatase activity, OD absorbance; actives 0.64% (n = 110,000); P35236; inhibition, % at 20 µM; in the data active = inhibition above about 50%;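 also: plate controls were vehicle for no effect and reference inhibitor for full effect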
PLAP act: human PLAP activation; actives 1.2% (n = 96,000); activation fold at 20 µM; P05187; purified PLAP enzyme, luminescent substrate read-out; hits give high values; in the data active = activation fold above about 2
Target sequence (P05187 whole entry, looked up): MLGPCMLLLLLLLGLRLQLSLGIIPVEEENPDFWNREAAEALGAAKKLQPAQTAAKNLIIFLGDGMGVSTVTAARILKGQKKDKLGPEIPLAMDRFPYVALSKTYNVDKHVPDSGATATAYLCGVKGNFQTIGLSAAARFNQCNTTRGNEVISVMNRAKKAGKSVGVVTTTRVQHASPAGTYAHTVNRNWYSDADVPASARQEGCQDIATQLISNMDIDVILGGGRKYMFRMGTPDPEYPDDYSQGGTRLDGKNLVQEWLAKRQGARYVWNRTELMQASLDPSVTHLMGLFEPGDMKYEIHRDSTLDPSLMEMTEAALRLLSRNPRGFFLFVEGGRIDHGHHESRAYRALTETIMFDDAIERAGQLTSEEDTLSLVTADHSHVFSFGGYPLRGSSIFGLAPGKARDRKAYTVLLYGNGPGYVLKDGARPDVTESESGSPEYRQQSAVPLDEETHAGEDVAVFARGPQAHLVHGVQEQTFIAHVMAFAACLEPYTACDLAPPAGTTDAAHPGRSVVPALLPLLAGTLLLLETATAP
Calb biofilm kill: kills Candida albicans biofilms | C. albicans biofilm + clotrimazole, Alamar Blue | AID 834 | inhibition, % at 6 µM | actives 0.14% (n = 85,000);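 active = inhibition above 20%; inactive = inhibition below 20%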;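 also: preformed 24 hr biofilms exposed to compound for 48 hr; 0% = biofilm without compound and 100% = blank killed by clotrimazole plus chlorhexidine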
D1 allo mod: allosteric modulators of human D1 dopamine receptor; HEK293 D1, CRE-luciferase, dopamine EC30 potentiation; actives deviate in either direction; B-score at 10 µM; actives 5.9% (n = 58,000); AID 641;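 active = luminescence count or its row- and column-corrected plate score outside the 99.7% band of the plate's sample wells, on either side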
TNAP act DEA: activators of human TNAP at intermediate phosphate acceptor | purified TNAP, CDP-star luminescence, 100 mM DEA, 30 min; hits give high values; scale: 0 levamisole-inhibited, 1 vehicle-only enzyme | activation factor at 20 µM | 64,000 tested, under 10 active | AID 813;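 active = activation factor of at least 2 at 20 µM, relative to controls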
The depositor's hits bear a star; · = no result given.

SMILES	DAT uptake mod	HePTP inhibitor	PLAP act	Calb biofilm kill	D1 allo mod	TNAP act DEA
COc1ccc(-c2nnc(SCC(=O)N3CCc4ccccc4C3)o2)cc1	3.16*	20.2	1.5	7.8	2.25	0.9
COC(=O)c1ccccc1NC(NC(=O)c1ccco1)C(=O)c1ccccc1 (stereo not drawn)	0.0106	4.4	1	5.5	·	1
COc1ccc(Nc2ccc3c(c2)=NC2(CCCCC2)[N+]=3[O-])cc1	0.529	-13.2	0.9	·	-2.72*	0.8
CCN(c1ccc(NC(=O)COC(=O)c2ccc3ccccc3n2)cc1)C(C)C	-2.75*	·	1	1.7	·	·
COc1ccc(C2C(C(=O)O)CCC(=O)N2c2ccc(OC)cc2)cc1 (stereo not drawn)	-0.732	·	1.2	2.0	·	·
CC(C)(C)C(=O)/C=C/c1ccc(-n2nncc2C(C)(C)C)cc1	·	9.6	·	·	·	·
CSc1nnc(-c2sc3cc(C(F)(F)F)cnc3c2-c2ccccc2)n1C	-0.155	·	2*	-4.8	·	·
CC(C)(C)c1cc(CCC(=O)NNC(=O)c2ccccc2)cc(C(C)(C)C)c1O	·	56.4*	·	·	·	·
CCOc1ccc2nc(SCC(=O)Nc3cc(Cl)ccc3Cl)sc2c1	·	-0.1	·	·	·	·
O=C(Nc1ncc(Cc2cccc([N+](=O)[O-])c2)s1)c1ccc(Br)cc1	·	8.3	·	·	·	·
Nc1nnc(N2CCCCC2)s1	0.0354	5.8	·	6.9	0.33	0.9
Cc1ccccc1OCc1nc2ccc(S(=O)(=O)N3CCOCC3)cc2[nH]1	0.106	·	1.8	6.7	·	·
COc1ccccc1NC(=S)NNC(=O)c1nn(C)c(C)c1Cl	-0.322	·	2.1*	·	·	·
C/C=C/C=C/C(=O)N1C(=O)C(=O)c2cc(Br)ccc21	·	0.9	·	·	·	·
CN1C(=O)C(=Cc2ccc(-c3cc(Cl)ccc3Cl)o2)C(=O)N(C)C1=O	·	6.3	·	·	·	·
CC1(C)Cc2c(sc3c2c(=N)n(Cc2ccco2)c(=O)n3CC(=O)Nc2ccccc2)CO1	0.856	12.1	1	2.5	·	0.9
CN(Cc1ccccc1)Cc1c(O)ccc2c3c(c(=O)oc12)CCC3	·	6.3	·	·	·	·
COc1cc(/C=N/NC(=O)CSc2cc(C)c(Br)cc2C)ccc1O	0.0146	·	1.7	·	·	·
N#CC1=C(N=Cc2ccccc2O)CCC1	·	-6.2	·	·	·	·
O=C(O[C@H]1CCN(C(=O)c2ccccc2)[C@@H]2CCCC[C@H]12)c1ccccc1	·	-0.9	·	·	·	·
C[C@H](N)c1nnc(SCC(=O)c2ccc(Cl)cc2)o1	-1.28	·	2.9*	4.9	·	·
C/C(Cl)=C\Cn1c(NCCc2ccccc2)nc2c1c(=O)n(C)c(=O)n2C	-1.12	9.2	1.1	0.7	-3.12*	0.8
Cc1ccc(/C=C2\SC(=S)N(CCc3ccccc3)C2=O)cc1	·	6.8	·	·	·	·
O=C(COc1ccccc1[N+](=O)[O-])N/N=C/c1cc(I)ccc1O	·	1.6	·	·	·	·
CCOc1ccc2nc(NC(=O)c3cnc(C)cn3)sc2c1	0.102	·	2.6*	2.2	·	·
SMILES	DAT uptake mod	HePTP inhibitor	PLAP act	Calb biofilm kill	D1 allo mod	TNAP act DEA
Cc1ccc(-n2c(-c3c(-c4ccccc4)noc3C)n[nH]c2=S)cc1	-0.0215	·	2.1*	1.0	·	·
COc1ccc(N2CCN(CC(O)COc3ccc4c(c3)CCC4)CC2)cc1 (stereo not drawn)	0.02	·	2*	4.1	·	·
CCOc1ccc(N2C(=O)/C(=C/c3cccc(Br)c3)SC2=S)cc1	·	5.1	·	·	·	·
COc1ccc(/C=N/S(=O)(=O)c2cccs2)cc1OC	·	0.1	·	·	·	·
Cc1ccc(NC(C)c2cc(Cl)ccc2O)cc1 (stereo not drawn)	-1.85	·	1.3	35.5*	·	·
O=C1CSC(c2ccc(F)cc2)N1CCN1CCCCC1 (stereo not drawn)	·	-4.1	·	·	·	·
O=C(O)CCC(=O)N1CCN(c2nc(-c3ccccc3Cl)c3cc(Br)ccc3n2)CC1	2.98*	·	1.5	1.1	·	·
COc1ccccc1N1CCN(C(c2ccc(C)cc2)c2nnnn2C(C)C)CC1 (stereo not drawn)	3.07*	12.8	1.4	8.5	-1.38	0.8
COc1cc(C2C(C#N)=C(N)Oc3n[nH]c(C)c32)cc2c1OCO2 (stereo not drawn)	0.919	10.0	2*	0.1	-0.176	0.9
COc1ccc(Cc2c(O)nc(SC)n(-c3ccccc3)c2=O)cc1	·	7.8	·	·	·	·
COc1ccc(CNc2ccc3cn[nH]c3c2)c(OC)c1OC	0.321	12.7	2*	3.1	0.555	1.1
Cn1cc(/C=C/c2nc3ccccc3c(=O)n2Cc2ccccc2)c2ccccc21	·	103.6*	·	·	·	·
Cc1onc(-c2ccccc2)c1C(=O)NCC1COc2ccccc2O1 (stereo not drawn)	-0.226	·	1	6.1	·	·
CCCCCCn1c(SCCC)nc2c1c(=O)[nH]c(=O)n2C	0.0216	-3.4	1.1	3.8	-0.199	0.9
COc1ccc(C)cc1-n1nnnc1SCc1csc(C)n1	-8.25*	-3.5	1.7	-1.2	0.741	1
CCCn1c(=O)c2ccccc2n2c(SCC(=O)c3cc(C)n(CCOC)c3C)nnc12	·	7.2	1	-2.6	2.24*	1
Cc1ccc(-n2ncc3c(NCc4cccnc4)ncnc32)c(C)c1	·	12.4	·	1.5	·	0.9
COc1cc2nc(-c3cccs3)oc(=O)c2cc1OC	-0.335	5.6	·	6.4	5.6*	0.9
COc1ccc(NC(=O)NCCN2CCc3ccccc3C2)cc1	0.0326	·	·	·	0.438	·
Cc1cc(C)cc(CSCC(=O)Nc2c(C)n(C)n(-c3ccccc3)c2=O)c1	·	-3.9	·	·	·	·
COc1ccc(-c2nnc(SCC(=O)/C(C#N)=C(\C)N)o2)cc1	-0.472	14.8	1.1	6.1	-3.21*	0.9
O=C(NNC1=C(C(=O)C(F)(F)F)CCC1)c1cccc(Cl)c1	1.1	-14.2	2*	4.3	·	·
CC(=O)c1ccc(N=C2c3ccccc3C(=O)C2c2ccc3ccccc3c2)cc1 (stereo not drawn)	·	0.1	·	·	·	·
COc1cccc(NC(=O)NC2CCN(Cc3nnnn3Cc3ccc(F)cc3)CC2)c1	-0.749	-2.2	2.1*	·	0.285	1
Cc1ccc(C)c(S(=O)(=O)C(C#N)c2nc3ccccc3nc2N2CC(C)OC(C)C2)c1 (stereo not drawn)	0.169	10.9	1.4	6.0	-2.66*	0.8
SMILES	DAT uptake mod	HePTP inhibitor	PLAP act	Calb biofilm kill	D1 allo mod	TNAP act DEA
CCOC(=O)c1c(NC(=O)Cc2ccc(OC)cc2)sc(C(=O)Nc2ccccc2OC)c1C	·	-9.2	·	·	·	·
O=c1c2c(nc3cc(-c4ccc(Br)cc4)[nH]n13)CCS2	·	51.6*	·	·	·	·
O=C(CN1CCOCC1)Nc1ncc(Cc2ccccc2Cl)s1	0.214	·	2*	·	·	·
CCc1ccccc1OCc1nc2ccc(S(=O)(=O)N3CCOCC3)cc2[nH]1	0.351	·	2*	3.1	·	·
CC(O)[C@H]1CN=C(N)N1CCCCC1CCCCC1 (stereo partly drawn)	-4.68*	·	·	·	·	·
COc1cc(OC)c(OC)cc1CN1CCN(c2ccccc2OC)CC1	-1.4	7.3	1.6	2.1	-3.75*	0.9
O=c1cc(Nc2ccc3c(c2)OCCO3)[nH]c(=O)n1-c1ccc(Br)cc1	-0.857	·	·	8.6	·	·
Cc1cccc(Cn2c(=O)n(CCCC(=O)NCc3ccco3)c(=O)c3ccccc32)c1	·	-0.4	·	3.3	0.85	0.9
O=C(/C=C/c1cccc([N+](=O)[O-])c1)NCCc1ccccc1	·	0.9	·	·	·	·
